Data on 40 compounds can be found in PubChem BioAssay (NCATS).

Values joined by “and” are separate entries in the source; they are usually repeats but may differ in a detail not shown here. Equal entries are not always repeated. Active and inactive are the calls of the source.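 Rule for the calls: active = compounds whose dose series gives a full or clear partial fitted curve of increased nuclear translocation; inconclusive = weak partial curve or effect only at the top dose; inactive = no dose-dependent translocation response.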
Potency is the fitted concentration of half-maximal effect.

Chain of Glucocorticoid receptor (Homo sapiens) (P04150 whole entry, looked up): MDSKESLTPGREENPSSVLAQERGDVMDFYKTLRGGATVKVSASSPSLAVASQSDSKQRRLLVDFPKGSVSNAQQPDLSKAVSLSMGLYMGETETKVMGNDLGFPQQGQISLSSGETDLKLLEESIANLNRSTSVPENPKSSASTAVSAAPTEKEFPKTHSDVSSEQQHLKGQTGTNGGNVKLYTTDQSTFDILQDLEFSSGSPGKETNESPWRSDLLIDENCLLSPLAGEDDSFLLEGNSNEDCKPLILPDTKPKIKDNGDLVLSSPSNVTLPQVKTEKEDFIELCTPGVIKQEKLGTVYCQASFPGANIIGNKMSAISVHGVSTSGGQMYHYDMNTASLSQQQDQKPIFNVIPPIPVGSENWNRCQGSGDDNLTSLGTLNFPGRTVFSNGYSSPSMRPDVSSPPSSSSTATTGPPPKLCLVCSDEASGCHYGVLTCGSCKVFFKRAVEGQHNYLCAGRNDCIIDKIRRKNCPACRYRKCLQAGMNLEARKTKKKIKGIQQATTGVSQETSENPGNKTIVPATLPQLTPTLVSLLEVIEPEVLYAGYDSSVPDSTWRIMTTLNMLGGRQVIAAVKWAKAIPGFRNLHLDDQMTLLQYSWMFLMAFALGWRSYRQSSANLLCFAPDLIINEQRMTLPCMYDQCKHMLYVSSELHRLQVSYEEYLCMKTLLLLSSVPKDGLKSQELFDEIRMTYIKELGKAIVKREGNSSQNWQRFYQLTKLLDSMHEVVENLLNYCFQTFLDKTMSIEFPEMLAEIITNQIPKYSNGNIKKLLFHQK

This experiment has as its target Glucocorticoid receptor (Homo sapiens) (UniProt P04150). Kind of experiment: GR-GFP Redistribution (AID 450). As to conditions: U2OS GR-GFP nuclear translocation, laser cytometry, 2 h. An excerpt:
NIH Molecular Libraries Screening Centers Network [MLSCN]
NIH Chemical Genomics Center [NCGC]
The glucocorticoid receptor (GR) Redistribution assay (BioImage) enables the visualization of GR cytoplasmic to nuclear translocation by the use of a GR-GFP fusion. GR is normally cytosolic, however ligands such as dexamethasone, cause nuclear translocation where the protein binds to response elements and interacts with various co-factors to modulate transcription. Because both functional agonists and antagonists can induce nuclear translocation, this assay can detect ligands regardless of their effects on gene expression. GR-GFP expressing U20S cells were used here. Dexamethasone was the positive control for translocation and data normalization. Detection of nuclear translocation was performed in 1536-well plates using the Acumen laser scanning plate cytometer (TTP LabTech). Validation of this assay and a detailed protocol have been described.
NCGC Assay Protocol Summary:
GR-GFP U2OS cells were maintained in DMEM with Glutamax and high glucose, 1% v/v penicillin-streptomycin, and 0.5 mg/mL Geneticin. For cell culture, 10% […] fetal bovine serum (FBS) was used (Invitrogen #26140-079). For cell plating 10% dextran, charcoal-stripped FBS (Hyclone SH30068.03) was used. U2OS cells were trypsin treated, suspended in medium, and passed through a 40 um basket filter. The cells were seeded at 600 cells/5 uL/well into clear-bottom black sided 1536-well plates and incubated for approximately 20 hrs, 37degC, 5%, CO2 in a tissue culture incubator. Twenty-three nL of compound was delivered by pin tool and the plates were incubated as above for 2 hrs. The compounds were tested as a 7-point titration ranging from 46 uM to 0.6 nM. The cells were fixed using the Kalypsys Washer/Dispenser station. The fixing protocol involved aspiration of the cell media, addition of 6 uL/well of PBS, aspiration of PBS, addition of 5uL/well of 100% methanol, aspiration of methanol, and addition of 3 uL/well PBS with 1.5 uM propidium iodide (PI). The plates were read by the Acumen Explorer using a 1 x 8 um scan of the whole well area. PI fluorescence triggered the collection of PI and GFP signals. A nuclei population was defined by a 10 to 100 um width and depth filter that eliminated small and large fluorescent particles. Two subpopulations of nuclei were then defined by peak intensity of GFP fluorescence to obtain translocated and untranslocated objects. The number of translocated objects was used for data normalization.
Keywords: NIH Roadmap, MLSCN, MLI, MLSMR, sOGT, qHTS, NCGC
Take `CN[C@@H]1C[C@H](c2ccc(Cl)c(Cl)c2)c2ccccc21`: the Potency was > 46 µM (inactive).

`CC1=C[C@@H]2c3cccc4[nH]cc(c34)C[C@H]2N(C)C1`: the Potency is > 46 µM (inactive).

Regarding `N[C@@H](Cn1cc(I)c(=O)[nH]c1=O)C(=O)O`, the Potency is > 46 µM (inactive).

With `c1ccc2c3c([nH]c2c1)CNCC3`, the Potency was > 20.6 µM (inactive).

In the case of `c1ccc2c(c1)OC[C@@H](C1=NCCN1)O2`, the Potency is > 46 µM (inactive) and > 20.6 µM (inactive).

For the compound `CC(C)(C)NC[C@@H](O)COc1cccc2[nH]c(C#N)cc12`, the Potency was > 46 µM (inactive).

Consider `S=C=Nc1cccc(C2(N3CCCCC3)CCCCC2)c1`, for which the Potency is > 46 µM (inactive).

`COc1ccc2[nH]cc(CCN(C)C)c2c1`: the Potency is > 46 µM (inactive) and > 20.6 µM (inactive).

As to `N[C@@H](CCCCP(=O)(O)O)C(=O)O`, the Potency is > 46 µM (inactive).

Turning to `C[C@H](N)Cc1c[nH]c2ccc(O)cc12`, the Potency is > 46 µM (inactive).

For the compound `C[C@@H](C(=O)OC1C[C@H]2CC[C@@H](C1)N2C)c1ccc(Br)cc1` (stereo not given in full), the Potency is > 46 µM (inactive).

For the compound `O=C(O)/C=C\CO`, the Potency was > 46 µM (inactive).

With `C[C@@H](Cc1ccc(OCC(=O)O)cc1)NC[C@H](O)c1cccc(Cl)c1`, the Potency is > 46 µM (inactive).

In the case of `Cc1nc(N)sc1CCN`, the Potency was > 46 µM (inactive).

As to `Oc1ccc2c3c1O[C@H]1c4[nH]c5ccccc5c4C[C@]4(O)[C@H](C2)N(CC2CC2)CC[C@@]314`, the Potency was > 46 µM (inactive).

`COc1cccc2c1cc([N+](=O)[O-])c1c(C(=O)O)cc3c(c12)OCO3`: the Potency was > 46 µM (inactive).

Take `CC(C)(O)[C@@H]1[C@H]2OC(=O)[C@@H]1[C@]1(O)C[C@H]3O[C@]34C(=O)O[C@H]2[C@@]14C` (tested in a mixture with another compound): the Potency is > 46 µM (inactive).

For the compound `CN(C(=O)Cc1ccc(Cl)c(Cl)c1)[C@@H](CN1CCCC1)c1cccc(OCC(=O)O)c1`, the Potency is > 46 µM (inactive).

Regarding `Ic1cncc(OC[C@@H]2CCN2)c1`, the Potency is > 46 µM (inactive).

Turning to `CCCC(=O)OCC[N+](C)(C)C`, the Potency was > 20.6 µM (inactive).

Turning to `Cc1cccc([C@H](C)c2cnc[nH]2)c1C`, the Potency was > 46 µM (inactive).

In the case of `O[C@H]1CCCC[C@H]1N1CCC(c2ccccc2)CC1`, the Potency is > 20.6 µM (inactive) and > 46 µM (inactive).

Take `N[C@H](CP(=O)(O)O)C(=O)O`: the Potency was > 46 µM (inactive).

With `N[C@H](CCCCCP(=O)(O)O)C(=O)O`, the Potency was > 46 µM (inactive).

Consider `O=C1Nc2cc(Cl)c(Cl)cc2N2CCNC[C@H]12`, for which the Potency was > 46 µM (inactive).

Regarding `C=C1[C@@H](O)C2C=CC[C@H](C)C(=O)[C@@](C)(O)C=C[C@@H](OC(C)=O)[C@@]23C(=O)N[C@H](Cc2ccccc2)[C@@H]3[C@@H]1C` (stereo not given in full), the Potency was > 46 µM (inactive).

Turning to `CC1(C)N(O)C(c2ccc(C(=O)O)cc2)=[N+]([O-])C1(C)C`, the Potency is > 46 µM (inactive).

Regarding `CC(C)n1cnc2c(C(=O)N[C@H]3CN4CCC3CC4)cc(Cl)cc21`, the Potency was > 46 µM (inactive).

With `Clc1ccc(C2=CCC[C@H]3CC[C@@H]2N3)cn1`, the Potency is > 46 µM (inactive).

As to `CCCN(CCC)[C@@H]1CCc2c(OC)cccc2[C@@H]1C`, the Potency was > 46 µM (inactive).

For the compound `Fc1ccc(C(OCCN2CCN(C/C=C\c3ccccc3)CC2)c2ccc(F)cc2)cc1`, the Potency was > 46 µM (inactive).

In the case of `c1ccc([C@H]2CNCc3ccccc32)cc1`, the Potency is > 46 µM (inactive).

For `NC(N)=Nc1ccc2[nH]c3c(c2c1)C[C@]1(O)[C@@H]2Cc4ccc(O)c5c4[C@]1(CCN2CC1CC1)[C@@H]3O5`, the Potency is > 46 µM (inactive).

`CN(C)Cc1c[nH]c2ccccc12`: the Potency is > 20.6 µM (inactive) and > 46 µM (inactive).

`C[C@H](N)Cc1c[nH]c2ccc(OCc3cccs3)cc12`: the Potency is > 46 µM (inactive).

`CCCCCCCCCOc1ccc2[nH]cc(CCN)c2c1`: the Potency is > 46 µM (inactive).

Turning to `CN1C[C@H](CNC(=O)OCc2ccccc2)C[C@H]2c3cccc4c3c(cn4C)C[C@@H]21`, the Potency is > 20.6 µM (inactive).

Regarding `O=C1C2CCN(CC2)C1(CO)CO`, the Potency was > 46 µM (inactive).

For the compound `CN(C(=O)Cc1ccc(Cl)c(Cl)c1)[C@H](CN1CCCC1)c1cccc(N=C=S)c1`, the Potency is > 46 µM (inactive).

`CCCN1C[C@H](C)N([C@H](c2ccc(C(=O)N(CC)CC)cc2)c2cccc(OC)c2)C[C@H]1C`: the Potency is > 46 µM (inactive).
